Experimental findings from PubChem BioAssay AID2685 (National Center for Advancing Translational Sciences (NCATS), 2010) are described below.

SMILES strings stand for the structures. Screen size: about 320,000 compounds; about 2,100 (0.66%) were called active. Roughly 53% stayed inconclusive and do not appear here. The sample holds actives, similar compounds and a random draw of the others, so the mix is not that of the screen. The call rests on the fitted dose curve; in most records, active means well fitted inhibition curve with a large enough effect in the signal ratio, with a control signal flat (not every such curve was filed as active); inconclusive means small, poorly fitted or top-dose-only effect, or effect the other way, or a change in a side signal; inactive means flat fitted curve, though single readings scatter; the % refers to the signal ratio.
Potency means the concentration at half of the fitted maximal effect.

This assay is described as follows: qHTS Assay for Lipid Storage Modulators in Drosophila S3 Cells.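 On cell number change: cells counted by Cell Tracker Red CMTPX staining in the red channel.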 On lipid storage change, negative = inhibition: on the % scale 0 is the no-effect control and ±100 the full control effect. The settings on record: BODIPY lipid droplet fluorescence, 18-24 h, cells fed with added oleic acid; cell number change: measured here: cell count max response; series mostly up to 46.1 µM. Put shortly:
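Drosophila S3 cells got compounds at several concentrations plus oleic acid (400 uM solution). Laser-scanning cytometry with 488 nm excitation read lipid droplets at 500-530 nm and cells at 575-640 nm. Percent activity was relative to 20 uM Triacsin C.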
`Cc1c(/C=N/N=C2\CCC3C4CCc5cc(O)ccc5C4CCC23C)cnn1C` (stereo not given): the Potency entry was “inactive” and the cell number change turned out to be 13.3%.

Take `Cc1ccc(C(CNS(=O)(=O)c2ccccc2)N2CCN(C)CC2)cc1` (stereo not given): the outcome was “inactive [at 0.0737 µM]”.

On to `CCOc1ccc(-n2cnnn2)cc1S(=O)(=O)NCCc1ccc(OC)c(OC)c1`, for which the Potency entry was “inactive”.

In the case of `Cc1ccc(Cl)cc1N(CC(=O)NC1CCCC1)C(=O)c1csnn1`, the Potency was 0.82 µM (active) and the cell number change is 11.3%.

For the compound `Cc1cccc(-n2c(C)cc(C(=O)NC3CCCCC3)c2C)c1`, the Potency is 20.6 µM (active) and the cell number change was -27.1%.

`CN(C)CCNc1oc(-c2cccc(Cl)c2)nc1C#N`: the Potency result was “inactive”.

For `COc1ccc(OC2C(=O)N(Cc3ccc(F)cc3)C2c2ccc(OC)c(OC)c2)cc1` (stereo not given), the Potency result is “inactive”.

On to `COCCn1c(=S)[nH]c2cc(C(=O)NCCc3ccccc3)ccc2c1=O`, for which the Potency was 2.31 µM (active) and the cell number change was -6.13%.

With `COc1ccccc1C(=O)N1CCN(Cc2nc(CC3CC3)no2)CC1`, the Potency result was “inactive” and the cell number change was 10.8%.

Regarding `COc1ccc(CCNC(=O)c2ccc3c(c2)NC(=O)C(C(C)C)N3)cc1OC` (stereo not given), the Potency result is “inactive” and the cell number change came to -27%.

For `O=c1c2ccccc2nnn1CCN1CCOCC1`, the Potency entry is “inactive” and the cell number change was -18.2%.

`Cc1ccc(C)c(NS(=O)(=O)c2ccc(-c3ccc(=O)[nH]n3)o2)c1`: the Potency result was “inactive” and the cell number change worked out at -3.63%.

As to `CN(C)S(=O)(=O)c1cccc(NC(=O)COC(=O)CCc2nc3ccccc3s2)c1`, the Potency entry is “inactive” and the cell number change is 27.2%.

For `Cn1ccs/c1=N\C(=O)Nc1cccc(Cl)c1`, the Potency entry was “inactive” and the cell number change is 1.31%.

For the compound `CCN(C(=O)c1ccc(NC(C)=O)cc1)c1ccccc1`, the Potency entry was “inactive” and the cell number change amounted to -17%.

Regarding `O=C(NC1CCCC1)C(c1ccsc1)N(C(=O)Cc1cccs1)c1ccc(F)cc1` (stereo not given), the Potency result was “inactive” and the cell number change was -21.2%.

With `Cc1cc(C)cc(N(CC(=O)NC2CCCC2)C(=O)c2csnn2)c1`, the Potency result is “inactive” and the cell number change is 20%.

In the case of `O=C(Nc1ccccn1)c1cc(-n2cnnc2)ccc1Cl`, the Potency entry is “inactive” and the cell number change worked out at -4.08%.

In the case of `c1ccc(C2CCC(N3CCC(N4CCCCC4)CC3)CC2)cc1` (stereo not given), the Potency result is “inactive” and the cell number change was -17%.

In the case of `Cc1cc(-n2nc(C)cc2C)n2nc(C)c(-c3ccc(Cl)cc3)c2n1`, the Potency entry was “inactive” and the cell number change was found to be 1.87%.

As to `COCCn1c(SCC(=O)Nc2ccc3c(c2)OCCO3)nnc1C(C)C`, the Potency entry is “inactive” and the cell number change came out at 15.8%.

On to `COc1ccc(NC(=O)CCN2CCCC(C)C2)cc1` (stereo not given), for which the Potency result is “inactive” and the cell number change was 17%.

Take `COCCn1c(SCC(=O)Nc2cc(C)cc(C)c2)nc2ccccc2c1=O`: the Potency was 2.06 µM (active) and the cell number change was -20.8%.

`Cc1cc(C)cc(NC(=O)c2ccc([N+](=O)[O-])o2)c1`: the Potency result is “inactive” and the cell number change was -11.8%.

In the case of `CCn1c(CCNC(=O)c2ccco2)nc2ccccc21`, the Potency entry is “inactive” and the cell number change stood at -11.3%.

`COc1ccc(C(=O)NC2CCCc3c2cnn3-c2cc(F)cc(F)c2)c(OC)c1OC` (stereo not given): the Potency entry is “inactive”.

In the case of `NC(=O)c1cc(C(=O)Cc2ccc(Cl)cc2)c[nH]1`, the Potency result is “inactive” and the cell number change amounted to 23.6%.

Turning to `CCSc1nnc(NC(=O)c2nc(S(=O)(=O)Cc3ccc(F)cc3)ncc2Cl)s1`, the Potency entry was “inactive” and the cell number change was determined as -9.14%.

Turning to `Cc1nc2ccc(NS(=O)(=O)c3ccc(F)cc3)cc2s1`, the Potency entry is “inactive” and the cell number change is 20%.

With `Cc1cc(Cl)c(Cl)cc1S(=O)(=O)NCCCn1ccnc1`, the Potency is 6.51 µM (active) and the cell number change turned out to be -5.8%.

Regarding `O=C(O)CCn1c2ccccc2c2nc3ccccc3nc21`, the Potency entry is “inactive” and the cell number change is -11.8%.

On to `CCC(C)(C)NC(=O)C(c1ccccc1Cl)N(C(=O)CCC(=O)Nc1cc(C)on1)C1CC1` (stereo not given), for which the Potency entry was “inactive” and the cell number change stood at 10.4%.

In the case of `Cc1ccc(-c2c(C(=O)N/N=C/c3c[nH]c4ccccc34)nnn2-c2nonc2N)cc1`, the Potency was 14.6 µM (active) and the cell number change came out at -29.2%.

With `CCCCn1c(-c2ccsc2)nc2c1c(=O)[nH]c(=O)n2CCC`, the Potency entry was “inactive” and the cell number change was 26%.

Regarding `CCCOc1cccc(C2/C(=C(/O)c3ccncc3)C(=O)C(=O)N2CCCN(C)C)c1` (stereo not given), the Potency entry is “inactive” and the cell number change is -3.79%.

In the case of `CC(C)COc1ccc(C/C(N)=N/n2cnnc2)cc1`, the Potency is 20.6 µM (active) and the cell number change is -24.2%.

As to `O=C(O)CSc1cccc2cccnc12`, the cell number change was determined as 8.53% and the lipid storage change, negative = inhibition was 8.73% [at 9.22 µM] (inactive).

Turning to `CSc1nc(SCC(=O)NC(c2ccccc2)c2ccccc2)c2c3c(sc2n1)CN(C)CC3`, the Potency result was “inactive” and the cell number change was 7.96%.

With `Cn1cc(C=O)c2cc(F)ccc21`, the Potency result is “inactive”.

Take `O=C(COC(=O)C12CC3CC(CC(C3)C1)C2)Nc1ccc2[nH]c(=O)[nH]c2c1`: the Potency result is “inactive”.

In the case of `Cc1cccc(N(Cc2cc(=O)[nH]c3ccccc23)C(=O)C(C)C)c1`, the Potency result is “inactive” and the cell number change was -7.9%.

With `O=C(COC(=O)c1c(Cl)cccc1Cl)NC1CCCCC1`, the Potency entry is “inactive”.

On to `CCC(C)NCCOCCSc1ccc(Cl)cc1` (stereo not given), for which the Potency result was “inactive” and the cell number change is 14.1%.

For the compound `COc1cccc(CNC(=O)C2(C)Oc3ccccc3NC2=O)c1` (stereo not given), the Potency was 23.1 µM (active) and the cell number change was 10.7%.

For the compound `O=C(NNC(=O)c1ccccc1F)c1ccc(Cl)c(S(=O)(=O)N2CCOCC2)c1`, the Potency entry is “inactive” and the cell number change is 4.79%.

In the case of `O=C(Nc1ccccn1)c1ccc([N+](=O)[O-])o1`, the Potency is 20.6 µM (active) and the cell number change came out at -6.3%.

Take `CC(=O)c1cccc(NC(=O)C2=CC(c3cccs3)=NS(=O)(=O)N2C)c1`: the Potency entry is “inactive”.

Regarding `CCc1nc2nc(C)c(NS(=O)(=O)c3ccc(C4CCCCC4)cc3)c(=O)n2[nH]1`, the Potency entry was “inactive”.

For the compound `Cc1cc(C)c(S(=O)(=O)/N=C2\C=C(Nc3ccc(C(=O)O)cc3)C(=O)c3ccccc32)c(C)c1`, the Potency is 0.92 µM (active) and the cell number change was 11.7%.

Take `Oc1cccc(CCC2CCCCN2Cc2cn[nH]c2-c2ccc3c(c2)OCO3)c1` (stereo not given): the Potency result is “inactive” and the cell number change was determined as 7.37%.

`COc1ccc(/C=N/NC(=O)c2cccc(Br)c2)cc1CSc1ccccn1`: the Potency entry is “inactive” and the cell number change was 25.3%.

In the case of `CC(C(=O)Nc1ccccc1)N1CCN(C(=O)c2ccco2)CC1` (stereo not given), the Potency entry is “inactive” and the cell number change worked out at 13.4%.

Take `Cc1ccc(-c2nn(-c3ccccc3)c3[nH]c(=O)c(CNCCN(C)C)cc23)cc1`: the Potency entry was “inactive” and the cell number change is -8.5%.

On to `CC(C)NC(=O)c1ccccc1NC(=O)CS(=O)(=O)Cc1ccccc1`, for which the Potency result was “inactive” and the cell number change is 14.5%.

As for `COc1ccc(C)cc1NC(=O)NCCC1=CCCCC1`, the Potency entry is “inactive”.

Consider `Cc1ccc(NS(=O)(=O)c2ccc(C(=O)NCc3ccccn3)cc2)cc1`, for which the Potency entry was “inactive” and the cell number change amounted to 0.232%.

Consider `CCn1c(=O)c2ccccc2n(CC(=O)NCCC2=CCCCC2)c1=O`, for which the Potency result is “inactive” and the cell number change was determined as 25.4%.

On to `COC(=O)c1ccccc1CSc1nsc(C)c1C#N`, for which the Potency is 9.2 µM (active) and the cell number change is 26.2%.
